Laboratory results published in PubChem BioAssay AID1159580 (chemical genetic matrix, 2015).
About 2,000 (36%) of roughly 5,500 compounds were called active. Roughly 18% stayed inconclusive and do not appear here. No stated cut-off is given here; in the data, active means normalized growth mostly below about 0.91 (no sharp cut-off); inconclusive means no clear call, values can overlap the other calls; inactive means mostly above about 0.92. Some of the results follow.

Assay: chemical genetic growth profiling, strain panel (AID 1159580);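 further: tested at 20 µM; growth read once vehicle control cultures reached saturation at 30 °C; 1 = growth at the plate median or of vehicle wells; lower values mean less growth of the strain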
Details: growth OD

Measured: normalized growth

CC(=O)O[C@@H]1C=C[C@@]2(C)C(C[C@@H](OC(C)=O)[C@@]3(C)C4=CC(=O)O[C@@H](c5ccoc5)[C@]4(C)CCC23)C1(C)C (some centres not stated)
inactive: S. cerevisiae deletion strains, locus YJR066W, strain TOR1, hits give low values 0.928 | S. cerevisiae deletion strains, locus YJR075W, strain HOC1, hits give low values 1.03 | S. cerevisiae deletion strains, locus YKL160W, strain elf1, hits give low values 0.988 | S. cerevisiae deletion strains, locus YKL190W, strain CNB1, hits give low values 1.01 | S. cerevisiae deletion strains, locus YKR026C, strain gcn3, hits give low values 1.01 | S. cerevisiae deletion strains, locus YKR091W, strain srl3, hits give low values 0.982 | S. cerevisiae deletion strains, locus YLL001W, strain dnm1, hits give low values 1.02 | S. cerevisiae deletion strains, locus YLL026W, hits give low values 1.01 | S. cerevisiae deletion strains, locus YLL041C, strain sdh2, hits give low values 0.999 | S. cerevisiae deletion strains, locus YLR027C, strain aat2, hits give low values 1 | S. cerevisiae deletion strains, locus YLR039C, strain RIC1, hits give low values 0.982 | S. cerevisiae deletion strains, locus YLR058C, strain SHM2, hits give low values 1.01 | S. cerevisiae deletion strains, locus YLR113W, strain HOG1, hits give low values 1.01 | S. cerevisiae deletion strains, locus YLR221C, strain rsa3, hits give low values 1.05 | S. cerevisiae deletion strains, locus YLR258W, strain gsy2, hits give low values 0.999 | S. cerevisiae deletion strains, locus YLR262C, strain YPT6 (second series), hits give low values 0.96 | S. cerevisiae deletion strains, locus YLR262C, strain YPT6, hits give low values 0.986 | S. cerevisiae deletion strains, locus YLR320W, strain mms22, hits give low values 1.02 | S. cerevisiae deletion strains, locus YLR330W, strain CHS5, hits give low values 1.01 | S. cerevisiae deletion strains, locus YLR342W, strain FKS1 (second series), hits give low values 1.03 | S. cerevisiae deletion strains, locus YLR342W, strain FKS1, hits give low values 0.994 | S. cerevisiae deletion strains, locus YLR357W, strain rsc2, hits give low values 1.03 | S. cerevisiae deletion strains, locus YLR370C, strain arc18, hits give low values 0.983 | S. cerevisiae deletion strains, locus YLR384C, strain iki3, hits give low values 0.983 | S. cerevisiae deletion strains, locus YML016C, strain PPZ1, hits give low values 1.02 | S. cerevisiae deletion strains, locus YML120C, strain ndi1, hits give low values 0.994 | S. cerevisiae deletion strains, locus YMR058W, strain fet3, hits give low values 0.984 | S. cerevisiae deletion strains, locus YMR125W, strain sto1, hits give low values 0.997 | S. cerevisiae deletion strains, locus YMR129W, hits give low values 0.999 | S. cerevisiae deletion strains, locus YMR205C, strain PFK2, hits give low values 1 | S. cerevisiae deletion strains, locus YMR231W, strain pep5, hits give low values 0.991 | S. cerevisiae deletion strains, locus YMR263W, strain SAP30, hits give low values 1 | S. cerevisiae deletion strains, locus YMR307W, strain GAS1, hits give low values 1.06 | S. cerevisiae deletion strains, locus YNL067W, strain RPL9B, hits give low values 1 | S. cerevisiae deletion strains, locus YNL071W, strain lat1, hits give low values 0.992 | S. cerevisiae deletion strains, locus YNL128W, strain TEP1, hits give low values 1 | S. cerevisiae deletion strains, locus YNL153C, strain GIM3, hits give low values 0.998 | S. cerevisiae deletion strains, locus YNL183C, strain NPR1, hits give low values 0.956 | S. cerevisiae deletion strains, locus YNL209W, strain ssb2, hits give low values 0.985 | S. cerevisiae deletion strains, locus YNL233W, strain BNI4, hits give low values 1 | S. cerevisiae deletion strains, locus YNL248C, strain rpa49, hits give low values 0.961 | S. cerevisiae deletion strains, locus YNL322C, strain KRE1 (second series), hits give low values 0.985 | S. cerevisiae deletion strains, locus YNL322C, strain KRE1, hits give low values 1.02 | S. cerevisiae deletion strains, locus YNR049C, strain mso1, hits give low values 0.975 | S. cerevisiae deletion strains, locus YOL006C, strain TOP1, hits give low values 0.901 | S. cerevisiae deletion strains, locus YOR001W, strain rrp6, hits give low values 1.01 | S. cerevisiae deletion strains, locus YOR061W, strain CKA2, hits give low values 1.01 | S. cerevisiae deletion strains, locus YOR069W, strain VPS5, hits give low values 1.01 | S. cerevisiae deletion strains, locus YOR070C, strain gyp1, hits give low values 0.991 | S. cerevisiae deletion strains, locus YOR080W, strain dia2, hits give low values 0.984 | S. cerevisiae deletion strains, locus YOR083W, strain WHI5, hits give low values 1 | S. cerevisiae deletion strains, locus YOR106W, strain vam3, hits give low values 0.997 | S. cerevisiae deletion strains, locus YOR231W, strain MKK1, hits give low values 0.985 | S. cerevisiae deletion strains, locus YOR265W, strain rbl2, hits give low values 0.985 | S. cerevisiae deletion strains, locus YOR270C, strain vph1, hits give low values 0.885 | S. cerevisiae deletion strains, locus YOR290C, strain snf2, hits give low values 0.956 | S. cerevisiae deletion strains, locus YPL051W, strain arl3, hits give low values 0.996 | S. cerevisiae deletion strains, locus YPL055C, strain LGE1, hits give low values 0.968 | S. cerevisiae deletion strains, locus YPL078C, strain atp4, hits give low values 0.982 | S. cerevisiae deletion strains, locus YPL106C, strain sse1, hits give low values 0.975 | S. cerevisiae deletion strains, locus YPL240C, strain hsp82, hits give low values 0.993 | S. cerevisiae deletion strains, locus YPL241C, strain CIN2, hits give low values 1.01 | S. cerevisiae deletion strains, locus YPL256C, strain CLN2, hits give low values 0.948 | S. cerevisiae strains, strain wild type, hits give low values 1.02
active: S. cerevisiae deletion strains, locus YKL009W, strain mrt4, hits give low values 0.364 | S. cerevisiae deletion strains, locus YKL068W, hits give low values 0.0545 | S. cerevisiae deletion strains, locus YKL085W, strain MDH1 (second series), hits give low values 0.0525 | S. cerevisiae deletion strains, locus YKL085W, strain MDH1, hits give low values 0.0525 | S. cerevisiae deletion strains, locus YKR001C, strain vps1, hits give low values 0.0622 | S. cerevisiae deletion strains, locus YLR102C, strain apc9, hits give low values 0.0602 | S. cerevisiae deletion strains, locus YLR268W, strain sec22, hits give low values 0.0676 | S. cerevisiae deletion strains, locus YLR371W, strain rom2, hits give low values 0.0619 | S. cerevisiae deletion strains, locus YLR418C, strain cdc73, hits give low values 0.0929 | S. cerevisiae deletion strains, locus YML032C, strain rad52, hits give low values 0.15 | S. cerevisiae deletion strains, locus YML124C, strain tub3, hits give low values 0.0589 | S. cerevisiae deletion strains, locus YMR078C, strain ctf18, hits give low values 0.072 | S. cerevisiae deletion strains, locus YMR223W, strain ubp8, hits give low values 0.0665 | S. cerevisiae deletion strains, locus YNL250W, strain rad50, hits give low values 0.065 | S. cerevisiae deletion strains, locus YNL271C, strain bni1, hits give low values 0.0603 | S. cerevisiae deletion strains, locus YNL298W, strain CLA4, hits give low values 0.0602 | S. cerevisiae deletion strains, locus YNL307C, strain MCK1, hits give low values 0.069 | S. cerevisiae deletion strains, locus YNR052C, strain pop2, hits give low values 0.112 | S. cerevisiae deletion strains, locus YOL147C, strain pex11, hits give low values 0.0888 | S. cerevisiae deletion strains, locus YOR136W, strain idh2, hits give low values 0.0732 | S. cerevisiae deletion strains, locus YOR144C, strain elg1, hits give low values 0.131 | S. cerevisiae deletion strains, locus YOR184W, strain ser1, hits give low values 0.0712 | S. cerevisiae deletion strains, locus YOR316C, strain cot1, hits give low values 0.0594 | S. cerevisiae deletion strains, locus YPR119W, strain clb2, hits give low values 0.0629 | S. cerevisiae deletion strains, locus YPR141C, strain kar3, hits give low values 0.0773 | S. cerevisiae deletion strains, locus YPR163C, strain tif3, hits give low values 0.0691 | S. cerevisiae deletion strains, locus YPR167C, strain met16, hits give low values 0.0608 | S. cerevisiae deletion strains, strain wtn01, hits give low values 0.0601
